Screening results as filed in PubChem BioAssay.
Compounds with a hit are over-represented: about 6.7% of the library has one in this group of screens.
T cruzi growth-1: T. cruzi intracellular proliferation inhibitors, primary screen, cell-based, beta-gal Tulahuen parasites, NIH3T3 host, luminescence | AID 624255, 2012 | 77,000 compounds, 5.9% hits | inhibition, % at 8.34 µM | T. cruzi beta-gal in NIH3T3, GalScreen luminescence, 90 h;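 active = mean inhibition above about 93%, with at least 55% of replicates each passing it, limit read from the data, passing the limit was not always enough; inconclusive = only one of those two conditions holds; inactive = neither condition holds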
C diff growth: C. difficile growth inhibitors, primary screen, HTS; Clostridium difficile clinical isolate growth, OD600, 24 h; active compounds read low; growth activity, negative = inhibition, % at 16 µg/mL (by protocol); 86,000 compounds, 0.25% hits;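 active = mean growth activity at or below -80% and every replicate also at or below -80%; inconclusive = mean at or below -80% but some replicate above -80%; inactive = mean growth activity above -80%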
Pf Dd2 growth: P. falciparum Dd2 growth inhibitors, primary screen, SYBR Green fluorescence, single dose replicates; 72 h; active compounds read low; activity change, % at 10 µM; 94,000 compounds, 2.3% hits; AID 1159554, 2015; in the data active = activity change below about -80%; inconclusive = no clear call, values can overlap the other calls
T cruzi growth-2: T. cruzi intracellular proliferation inhibitors, confirmation, cell-based, NIH3T3 host, beta-gal parasite, luminescence, cherry-pick; shares compounds with T cruzi growth-1; T. cruzi beta-gal in NIH3T3, GalScreen luminescence, 90 h; AID 651739, 2012; inhibition, % at 8.35 µM; 5,600 compounds, 72% hits;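 active = mean replicate inhibition above about 95% and at least 55% of replicates individually reaching it, limit read from the data; inconclusive = only one of the two criteria is met; inactive = neither criterion is met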
T cruzi growth-3: inhibitors of intracellular T. cruzi replication, confirmation, NIH3T3 host cells, beta-gal parasites, cherry-pick, set 2; shares compounds with T cruzi growth-1; AID 651740, 2012; inhibition, % at 2.09 µM; T. cruzi beta-gal in NIH3T3, GalScreen luminescence, 90 h; 5,600 compounds, 21% hits;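 active = mean inhibition above about 95%, with at least 55% of replicates also reaching it, limit read from the data; inconclusive = meets just one of the two conditions; inactive = meets neither condition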
NIH3T3 tox: cytotoxicity in mouse NIH/3T3 fibroblasts, confirmation, cytotoxicity control for T. cruzi proliferation inhibitor project, cell-based, cherry-pick, single point | shares compounds with T cruzi growth-1 | NIH/3T3 viability, CellTiter-Glo ATP luminescence, 90 h | cytotoxicity (signal decrease), % at 8.35 µM | 5,600 compounds, 14% hits | AID 651742, 2012;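 active = mean signal decrease across replicates above about 35% based on untreated-well scatter, with enough replicates individually passing, limit read from the data; inconclusive = no rule stated though some were filed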
3T3 cytotox 2: NIH/3T3 fibroblast cytotoxicity, confirmation, cytotoxicity control, cell-based, cherry-pick, single point, set 2 | shares compounds with T cruzi growth-1 | NIH/3T3 viability, CellTiter-Glo ATP luminescence, 90 h | inhibition, % at 24.9 µM | 5,600 compounds, 56% hits;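 active = mean loss of cell viability signal at or above a set limit, and enough replicates individually reaching it; inconclusive = meets only the mean limit or only the replicate share; inactive = meets neither condition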
A number is an active result; 0 = inactive; ? = inconclusive; - = no result shown.

SMILES	T cruzi growth-1	C diff growth	Pf Dd2 growth	T cruzi growth-2	T cruzi growth-3	NIH3T3 tox	3T3 cytotox 2
C[C@H](CO)N1C[C@H](C)[C@@H](CN(C)S(=O)(=O)c2ccc(F)cc2)Oc2ncc(/C=C/c3ccccc3)cc2C1=O	85	0	0	103	0	0	0
C[C@H](CO)N1C[C@H](C)[C@@H](CN(C)Cc2cccc(O)c2)OCc2ccccc2-c2c(n(C)c3ccccc23)C1=O	-	0	0	-	-	-	-
C[C@H]1CN([C@@H](C)CO)C(=O)c2cc(/C=C/c3ccccc3)cnc2O[C@H]1CN(C)Cc1ccncc1	0	0	0	-	-	-	-
C[C@H]1CN([C@@H](C)CO)C(=O)c2cccc(NC(=O)c3ccc(-c4nccs4)cc3)c2O[C@H]1CN(C)Cc1ccc(Oc2ccccc2)cc1	0	-	0	-	-	-	-
OC[C@H]1[C@@H](c2ccc(C#Cc3ccccc3F)cc2)[C@@H]2CN(Cc3cncnc3)CCCCN12	96.1	0	0	103.6	0	47.4	104.1
C[C@@H]1CCCCO[C@H](CN(C)Cc2ccc3c(c2)OCO3)[C@H](C)CN([C@H](C)CO)C(=O)c2cc(NC(=O)c3ccncc3)ccc2O1	114	0	0	102	0	0	0
COc1ccc2c3c([nH]c2c1)[C@H](CO)N(C(=O)C1CCC1)CC31CCN(Cc2nccs2)CC1	-	0	0	-	-	-	-
CC(C)NC(=O)N(C)C[C@@H]1Oc2c(NC(=O)CCCCCC(=O)Nc3ccccc3N)cccc2C(=O)N([C@@H](C)CO)C[C@H]1C	-	0	0	-	-	-	-
CC(=O)N1[C@H](CO)[C@H](c2ccccc2)[C@H]1CNC(=O)CN1CCOCC1	0	0	0	-	-	-	-
CN(C)CC(=O)N1[C@H](C(=O)NC2CCCC2)[C@@H](CO)[C@@H]2Cn3c(ccc(-c4ccc(F)cc4)c3=O)[C@@H]21	105	0	0	0	0	0	0
O=C(O)c1ccccc1CN1C[C@H]2O[C@H](CNS(=O)(=O)c3ccc(Cl)cc3)CC[C@H]21	-	0	0	-	-	-	-
COc1ccc(C#Cc2ccc([C@@H]3[C@@H](CO)N4CCCCN(Cc5ccncc5)C[C@H]34)cc2)cc1	?	0	0	100.0	?	89.3	105.0
COc1ccc(S(=O)(=O)N(C)C[C@H]2Oc3c(NC(=O)NC(C)C)cccc3C(=O)N([C@@H](C)CO)C[C@@H]2C)cc1	0	0	0	-	-	-	-
Cc1ccccc1S(=O)(=O)N1[C@H](C#N)[C@H](c2ccc(-c3ccc(F)cc3)cc2)[C@H]1CO	101	0	0	101	0	?	31
CN(C)C(=O)C[C@@H]1CC[C@H](NS(=O)(=O)c2ccccc2)[C@@H](CO)O1	0	-	0	-	-	-	-
CC(C)C#Cc1ccc([C@H]2[C@H](CO)N3CCCCN(S(=O)(=O)Cc4ccccc4)C[C@@H]23)cc1	109	0	0	106	0	0	104
CC(C)NC(=O)N1CCCCN2[C@H](CO)[C@H](c3ccc(C#CC4CC4)cc3)[C@H]2C1	110.4	0	0	112.6	0	0	66.0
CO[C@H]1CN(C)C(=O)c2cc(NC(=O)Nc3ccccc3F)ccc2OC[C@H](C)N(C(C)=O)C[C@@H]1C	0	0	0	-	-	-	-
CC=Cc1ccc2n(c1=O)C[C@@H]1[C@@H](CO)[C@H](C(=O)NCC3CC3)N(CCC)[C@H]21 (mixture of isomers)	-	0	0	-	-	-	-
CCC(=O)N[C@H]1C=C[C@H](CC(=O)NCC2CCCCC2)O[C@H]1CO	0	-	0	-	-	-	-
C[C@H](CO)N1C[C@H](C)[C@H](CN(C)C(=O)C2CCCCC2)Oc2cc(C3=CCCCC3)ccc2S1(=O)=O	115.6	0	0	102.0	0	0	106.6
CCCC#Cc1ccc2c(c1)O[C@H](CN(C)S(=O)(=O)c1cccc(OC)c1)[C@H](C)CN([C@H](C)CO)S2(=O)=O	120.7	0	0	103.5	98.3	0	24.9
C[C@H](CO)N1C[C@H](C)[C@@H](CN(C)S(=O)(=O)c2ccc(F)cc2)Oc2cc(C3=CCCCC3)ccc2S1(=O)=O	114	0	0	102	99	38	64
COc1ccccc1S(=O)(=O)N[C@H]1CC[C@@H](CCn2cc(C3CCCCC3)nn2)O[C@H]1CO	0	-	0	-	-	-	-
C[C@H](CO)N1C[C@H](C)[C@@H](CN(C)S(=O)(=O)c2cccs2)OCCCC[C@H](C)Oc2ccc(NC(=O)NC3CCCCC3)cc2C1=O	0	0	0	-	-	-	-
SMILES	T cruzi growth-1	C diff growth	Pf Dd2 growth	T cruzi growth-2	T cruzi growth-3	NIH3T3 tox	3T3 cytotox 2
C[C@@H]1CN([C@H](C)CO)C(=O)c2cc(NC(=O)CCC(F)(F)F)ccc2O[C@@H](C)CCCCO[C@@H]1CN(C)Cc1ccc(Cl)c(Cl)c1	0	0	0	-	-	-	-
C[C@@H]1CN([C@H](C)CO)S(=O)(=O)c2ccc(C3=CCCC3)cc2O[C@@H]1CN(C)Cc1cccnc1	0	0	0	-	-	-	-
CO[C@H]1CN(C)C(=O)c2cc(NC(=O)c3cc(C)on3)ccc2OC[C@@H](C)N(CC2CC2)C[C@H]1C	0	-	0	-	-	-	-
COc1ccc(NC(=O)N2CCCCN3[C@@H](CO)[C@H](c4ccc(C5=CCCCC5)cc4)[C@@H]3C2)cc1	0	0	0	-	-	-	-
COc1ccc(S(=O)(=O)N(C)C[C@@H]2Oc3ccc(NS(=O)(=O)c4c(C)noc4C)cc3CC(=O)N([C@@H](C)CO)C[C@H]2C)cc1	0	0	0	-	-	-	-
COc1ccccc1CN1[C@H](CO)[C@@H](c2ccccc2)C12CN(C(C)=O)C2	-	0	0	-	-	-	-
CCCNC(=O)N(C)C[C@H]1Oc2ncc(C#Cc3ccccc3F)cc2C(=O)N([C@H](C)CO)C[C@H]1C	0	0	0	-	-	-	-
CCCC#Cc1ccc([C@H]2[C@@H](CO)N(C(=O)C3CCCC3)[C@H]2C#N)cc1	105	0	0	116	0	0	28
C[C@@H]1CN([C@H](C)CO)C(=O)Cc2cc(NC(=O)CCN3CCOCC3)ccc2O[C@@H]1CN(C)Cc1ccc(Cl)c(Cl)c1	0	0	0	-	-	-	-
CC(C)NC(=O)N(C)C[C@@H]1Oc2c(NS(=O)(=O)c3cn(C)cn3)cccc2C(=O)N([C@@H](C)CO)C[C@H]1C	0	0	0	-	-	-	-
Cc1ccc(S(=O)(=O)Nc2ccc3c(c2)C(=O)N([C@H](C)CO)C[C@@H](C)[C@H](CN(C)C(=O)Cc2ccccc2)OCCCC[C@@H](C)O3)cc1	97	-	0	108	0	0	0
